# From PubChem
# D1 PAM: human D1 dopamine receptor positive modulation. P21728. HEK293 TREx D1 cells, calcium flux, dopamine EC20 potentiation. potentiation, % at 10 µM. hit rate 0.036% among 360,000; in the data active means potentiation above about 30%
# Target sequence (P21728 whole entry, looked up): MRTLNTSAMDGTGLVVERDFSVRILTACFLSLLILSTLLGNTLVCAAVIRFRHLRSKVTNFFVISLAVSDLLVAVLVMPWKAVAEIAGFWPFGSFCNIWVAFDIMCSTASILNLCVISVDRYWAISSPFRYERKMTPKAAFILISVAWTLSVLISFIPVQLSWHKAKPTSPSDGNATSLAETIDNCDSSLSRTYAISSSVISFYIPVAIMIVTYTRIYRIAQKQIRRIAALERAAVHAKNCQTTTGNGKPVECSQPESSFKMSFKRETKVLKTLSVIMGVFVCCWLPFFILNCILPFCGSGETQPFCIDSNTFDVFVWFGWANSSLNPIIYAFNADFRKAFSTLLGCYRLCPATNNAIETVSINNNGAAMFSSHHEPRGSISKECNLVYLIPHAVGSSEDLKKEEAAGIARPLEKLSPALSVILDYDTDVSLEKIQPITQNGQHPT
# D1 antag: blocks dopamine activation of the human D1 receptor. activity change, negative = inhibition, % at 10 µM. HEK293 TREx D1 cells, calcium flux, dopamine EC80; active compounds read low. AID 504652. hit rate 3.2% among 360,000; in the data active means activity change below about -30%
#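 Compound effects on dopamine-evoked calcium signalling were measured in tetracycline-induced HEK293 Trex D1 cells. Dopamine at EC80 followed a 180 s compound pre-read, and fluorescence was tracked kinetically for 180 s more.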
# D1 agonist: human D1 receptor agonism. HEK293 T-REx D1 cells, calcium flux, agonist mode. hit rate 1% among 360,000. P21728. activation, % at 2 µM. AID 504660; in the data active means activation above about 30%
#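 Inducible HEK293 T-REx D1 cells, force-coupled to calcium signalling, were plated at 4000 cells/well with tetracycline and held overnight at 30 C. After no-wash calcium dye loading, compound-evoked calcium rise over 180 s flagged agonists.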
# DRD3 antagonist: D3 dopamine receptor (human) antagonism | D3R cells, DiscoveRx beta-arrestin luminescence, antagonist mode; active compounds read low | max response, negative = inhibition, % | hit rate 2.5% among 360,000; in the data active means max response below about -50%; inconclusive means no clear call, values can overlap the other calls
#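 Cells plated overnight at 1500 cells/well, then exposed to library compounds with dopamine controls for 90 minutes at 37 degrees C. DiscoveRx reagent added for 30–60 minutes at room temperature; luminescence read, quantitative HTS format.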
# D3 ag: activates the human D3 dopamine receptor | hit rate 0.58% among 410,000 | P35462 | D3R DiscoveRx beta-arrestin cells, luminescence, 90 min | max activation, %; in the data active means max activation above about 30%
#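 Agonist mode: compounds and dopamine controls were applied to plated cells for 90 min at 37 degrees C after an overnight attachment at 1500 cells/well. Luminescent read-out followed 30 - 60 minutes at room temperature with DiscoveRx detection reagent.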
# Hits are given with their value; – = inactive; ? = inconclusive; · = no result shown; ! = not confirmed by another sample. An excerpt weighted towards active compounds, which were near 6.1% of everything screened.
SMILES,D1 PAM,D1 antag,D1 agonist,DRD3 antagonist,D3 ag
CN1CCN(C2=Nc3ccccc3Oc3ccc(Cl)cc32)CC1,–,-93,–,-110,–
COc1ccc(/C(C)=N/NC2=NCCN2)cc1Cl,–,-92.5,–,–,–
NC(=O)c1cc(S(=O)(=O)N2CCCC2)ccc1OCCOc1ccccc1,–,–,–,–,–
CCC(=O)Nc1ccc(NC(=O)c2cc3ccccc3o2)cc1,–,–,–,–,–
COC(=O)c1c(-c2ccc(OC)cc2)oc2ccc(-c3ccc(OC)nc3)cc12,–,–,–,–,40
COc1ccc(C(=O)Nc2ccc(O)c3ccccc23)cc1,·,·,·,–,–
CC(C)n1nnnc1-c1cccc(Cl)c1,–,–,–,-51,–
COc1ccc(C(=O)c2cn(CC(=O)Nc3cc(C)ccc3C)c3nc(C)ccc3c2=O)cc1,–,–,–,·,–
CNC(=O)c1ccsc1NC(=O)C1CCCN1S(=O)(=O)c1cccs1 (centres undefined),–,–,–,–,–
Cc1ccccc1N1CCN(C2CCCN(C(=O)c3cc(CC(C)C)nn3C)C2)CC1 (centres undefined),–,-31.8,–,–,–
Cc1c(Cl)c([N+](=O)[O-])nn1CCCC(=O)Nc1cccc(Cl)c1,–,-32.0,–,–,–
Cc1ccc2[nH]c(CSc3nnc(C)s3)cc(=O)c2c1,–,–,–,·,–
COC(=O)c1ccc(NC(=O)CCN2CCCCC2)cc1,–,–,–,-52.3!,–
COc1cccc(NC(=O)CCN2CCN(CCO)CC2)c1,–,–,–,·,–
Cc1ccc(S(=O)(=O)N(C)C)cc1NC(=O)CSc1nnc(C2CC2)n1C1CC1,–,-68,–,–,–
CNc1nc(N)c([N+](=O)[O-])c(Nc2ccccc2OC)n1,–,–,–,?,–
CC1(C)C(=O)OC(c2ccc([N+](=O)[O-])cc2)C(C)(C)C1=O (centres undefined),–,-32,–,–,–
O=[N+]([O-])c1ccc2ncnc(N3CCN(Cc4ccc5c(c4)OCO5)CC3)c2c1,–,–,–,–,43
CCc1ccc(OCC(=O)NC2CCCCC2)c(Br)c1,–,–,–,–,–
O=C(CN1CCN(S(=O)(=O)N2CCCCC2)CC1)Nc1ccc(Br)cc1,–,–,–,–,–
Cc1cc(OCC(=O)N2CCOCC2)c(C(C)C)cc1Cl,–,–,–,-77,–
CC(=O)c1cccc(-c2ccnc3c2CC(C(=O)Nc2ccccc2)O3)c1 (centres undefined),·,·,·,–,–
S=C(S)OC1CC2CC1C1CCCC21 (centres undefined),·,·,·,-80,–
COc1ccc(Nc2oc(COc3ccc(C)cc3)nc2C#N)cc1,–,–,–,–,–
CCOc1ccc(C2NC(=O)Cc3cc(OC)c(OC)cc32)cc1 (centres undefined),–,–,–,–,–
SMILES,D1 PAM,D1 antag,D1 agonist,DRD3 antagonist,D3 ag
C[C@H](NC(=O)c1ccccc1Cl)C(=O)OCC(=O)NNC(=O)c1cccs1,–,–,–,-55,–
S=C(Nc1ccc(CN2CCCCC2)cc1)Nc1cccc(Cl)c1Cl,–,–,–,-76,–
O=C(NCCN1CCc2ccccc2C1)Nc1ccc(F)cc1,–,–,–,-77,–
Cc1ccc(C)c(NC(=O)CN(Cc2ccccc2)S(=O)(=O)c2ccc3nc(C)sc3c2)c1,–,–,–,·,–
COC(=O)c1ccc(C)c(NS(=O)(=O)c2ccc(NC(C)=O)cc2)c1,–,–,–,-55,–
Cn1c2cc(C(=O)O)sc2c2cnn(Cc3ccccc3F)c(=O)c21,–,–,–,·,·
Cc1ccc(-c2ccc(/C=C(\C#N)C(N)=S)n2C)cc1,–,-51.1,–,–,–
O=C(Cn1cnc2nc3c(cc2c1=O)CCCC3)Nc1ccc(F)cc1Cl,–,–,–,·,–
CC(C)(C)NC(=O)Cn1c(=O)c(=O)n(Cc2ccccc2)c2ccc(Cl)cc21,–,–,–,–,–
O=C(NC1CC1)C1=C[C@H](c2csc3ccccc23)C[C@H](OCc2ccc(CO)cc2)O1,–,–,–,–,–
CCn1c(SCC(=O)Nc2ccc(C(C)=O)cc2)nc2nc3c(cc2c1=O)CCCC3,–,–,–,–,30
Cc1ccccc1CN(C)C(C)C(=O)NCc1ccccc1 (centres undefined),–,–,–,–,–
OC[C@@H]1CN(Cc2cccnc2)C[C@H](n2cnc3c(N4CCCC4)ncnc32)O1,·,·,·,–,–
CN(C)Cc1c(C(=O)Nc2ccccc2)[nH]c2ccccc12,–,–,–,-57.3,–
COC(=O)Cn1cc(/C=N/NC(=O)c2ccc(C#N)cc2F)c2ccccc21,–,-39,–,–,–
CCN(CCCNC(=O)c1cc2c(Cl)nc3ccccc3c2s1)Cc1ccccc1,–,–,–,·,–
CCc1ccc([C@@H]2CC=C(C(=O)O)[C@H](c3ccccc3)N2S(=O)(=O)c2ccc(C)cc2)cc1,–,–,–,?,–
O=C1Nc2ccc([N+](=O)[O-])cc2OC1CCN1CCOCC1 (centres undefined),–,–,–,–,–
Cc1ccc(CC(NC(=O)c2ccc(C)cc2)C(=O)O)cc1 (centres undefined),·,·,·,–,–
O=C(NC1CCN(Cc2ccccc2)CC1)c1c(Cl)cccc1Cl,–,–,–,–,–
Cc1cccc(CNCc2ccccc2)c1,–,–,–,–,–
CCc1ccc(-n2nc(C)c3c(C(=O)N4CCN(c5cccc(Cl)c5)CC4)cc(C)nc32)cc1,–,–,–,·,–
c1ccc(COc2ncnc3c2ncn3CCCNCC(c2ccccc2)c2ccccc2)cc1,·,·,·,-85.8,–
Cc1ccc(-c2cc3ccccc3nc2N)cc1,–,-97.8,–,–,–
Brc1ccc(CSc2ncn[nH]2)cc1,–,–,–,–,–
CCN1CCN(CCn2c(=S)[nH]c3ccccc3c2=O)CC1,–,–,–,-62,–
